The values that follow come from the supplement of paper PMC6897291.

Experiment [1] relates to RIVA. In words: growth inhibition by drug alone (1 - RLU/untreated control) (fraction); higher = stronger inhibition. To be noted: 177Lu-lilotomab satetraxetan 0 ug/ml. In a few lines:
(§1)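 A radiolabelled anti-CD37 antibody conjugate (~600 MBq/mg) was applied for 18 h at 0.5 µg/ml to RIVA and 1 µg/ml to U-2932 cells, with untreated cells run alongside. All cells were washed and seeded at 3,000 cells/well onto library-printed plates at 10/100 nM (RIVA) or 10/1,000 nM (U-2932). Growth inhibition was based on RealTime-Glo luminescence compared with untreated no-drug wells. Daily reads began on day 3 after 1 h at 37°C, with each value being 1 − RLU/mean of the 48 such wells on that plate.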

Experiment [2] has as its system U-2932. In words: growth inhibition by drug plus 177Lu-lilotomab satetraxetan (1 - RLU/untreated control) (fraction); higher = stronger inhibition. To be noted: 177Lu-lilotomab satetraxetan 1 ug/ml. Put shortly: as §1
Experiment [3] has as its system RIVA. The experiment is described as above. The settings on record: 177Lu-lilotomab satetraxetan 0.5 ug/ml. In a few lines:
as §1

Experiment [4] deals with U-2932. In words: growth inhibition by drug alone (1 - RLU/untreated control) (fraction); higher = stronger inhibition. The settings on record: 177Lu-lilotomab satetraxetan 0 ug/ml. In a few lines:
as §1

Each structure is given as a SMILES string. Several values for one entry are separate records, joined by “and”; a condition that tells them apart may be missing. Equal values may be shown once.

Consider `Cc1nc(-c2ccc(OCC(C)C)c(C#N)c2)sc1C(=O)O` [Febuxostat (Uloric)], for which the “growth inhibition by drug alone” value in the experiment on RIVA [1] (10 nM, time (day): 3) is 0.0707; with RIVA [1] (10 nM, time (day): 4), 0.00437; with RIVA [1] (10 nM, time (day): 5) it was -0.101; in the experiment with RIVA [1] (10 nM, time (day): 6), -0.473; in the experiment on RIVA [1] (100 nM, time (day): 3), 0.158; in the experiment on RIVA [1] (100 nM, time (day): 4), 0.082. Moreover, the “growth inhibition by drug alone” value with RIVA [1] (100 nM, time (day): 5) is 0.0362; in the experiment with RIVA [1] (100 nM, time (day): 6), -0.046. In addition, the “growth inhibition by drug plus 177Lu-lilotomab satetraxetan” value in the experiment on U-2932 [2] (10 nM, time (day): 3) is 0.0457; with U-2932 [2] (10 nM, time (day): 4) it was 0.0731; in the experiment with U-2932 [2] (10 nM, time (day): 5), 0.0564; in the experiment on U-2932 [2] (10 nM, time (day): 6) it was 0.0873; with U-2932 [2] (1000 nM, time (day): 3) it was -0.0156; in the experiment with U-2932 [2] (1000 nM, time (day): 4), 0.0704. For the same compound, the “growth inhibition by drug plus 177Lu-lilotomab satetraxetan” value is 0.0056 with U-2932 [2] (1000 nM, time (day): 5); -0.0613 in the experiment on U-2932 [2] (1000 nM, time (day): 6); 0.368 with RIVA [3] (10 nM, time (day): 3); 0.506 with RIVA [3] (10 nM, time (day): 4); 0.513 in the experiment with RIVA [3] (10 nM, time (day): 5); 0.525 with RIVA [3] (10 nM, time (day): 6). For the same compound, the “growth inhibition by drug plus 177Lu-lilotomab satetraxetan” value in the experiment on RIVA [3] (100 nM, time (day): 3) is 0.42; with RIVA [3] (100 nM, time (day): 4) it was 0.463; with RIVA [3] (100 nM, time (day): 5), 0.463; with RIVA [3] (100 nM, time (day): 6), 0.45.
As to `CN[C@@H](C)C(=O)N[C@H]1CN(C(=O)CC(C)C)CC[C@H]2CC[C@@H](C(=O)NC(c3ccccc3)c3ccccc3)N2C1=O`, the “growth inhibition by drug alone” value in the experiment with RIVA [1] (10 nM, time (day): 3) was 0.00534; in the experiment with RIVA [1] (10 nM, time (day): 4), -0.116; in the experiment with RIVA [1] (10 nM, time (day): 5) it was -0.171; in the experiment with RIVA [1] (10 nM, time (day): 6) it was -0.417; with RIVA [1] (100 nM, time (day): 3), -0.168; with RIVA [1] (100 nM, time (day): 4), -0.227. In addition, the “growth inhibition by drug alone” value is -0.25 in the experiment on RIVA [1] (100 nM, time (day): 5) and -0.406 with RIVA [1] (100 nM, time (day): 6). Besides, the “growth inhibition by drug plus 177Lu-lilotomab satetraxetan” value with U-2932 [2] (10 nM, time (day): 3) is -0.0234; with U-2932 [2] (10 nM, time (day): 4), -0.00591; with U-2932 [2] (10 nM, time (day): 5) it was 0.0157; in the experiment with U-2932 [2] (10 nM, time (day): 6) it was 0.0545; in the experiment on U-2932 [2] (1000 nM, time (day): 3), -0.0193; in the experiment on U-2932 [2] (1000 nM, time (day): 4), 0.0475. The “growth inhibition by drug plus 177Lu-lilotomab satetraxetan” value worked out at 0.055 in the experiment on U-2932 [2] (1000 nM, time (day): 5); 0.159 with U-2932 [2] (1000 nM, time (day): 6); 0.456 in the experiment on RIVA [3] (10 nM, time (day): 3); 0.56 with RIVA [3] (10 nM, time (day): 4); 0.581 with RIVA [3] (10 nM, time (day): 5); 0.599 in the experiment on RIVA [3] (10 nM, time (day): 6). For the same compound, the “growth inhibition by drug plus 177Lu-lilotomab satetraxetan” value with RIVA [3] (100 nM, time (day): 3) turned out to be 0.456; in the experiment with RIVA [3] (100 nM, time (day): 4) it was 0.551; in the experiment with RIVA [3] (100 nM, time (day): 5), 0.567; in the experiment with RIVA [3] (100 nM, time (day): 6), 0.544.
On to `Cc1cn(-c2cc(NC(=O)c3ccc(C)c(Nc4nccc(-c5cccnc5)n4)c3)cc(C(F)(F)F)c2)cn1` [Nilotinib (AMN-107)], for which the “growth inhibition by drug alone” value with RIVA [1] (10 nM, time (day): 3) is -0.0335; with RIVA [1] (10 nM, time (day): 4), -0.0957; with RIVA [1] (10 nM, time (day): 5), -0.159; in the experiment with RIVA [1] (10 nM, time (day): 6), -0.318; with RIVA [1] (100 nM, time (day): 3), -0.122; with RIVA [1] (100 nM, time (day): 4), -0.118. The “growth inhibition by drug alone” value was -0.0918 in the experiment on RIVA [1] (100 nM, time (day): 5) and -0.17 with RIVA [1] (100 nM, time (day): 6). Also, the “growth inhibition by drug plus 177Lu-lilotomab satetraxetan” value with U-2932 [2] (10 nM, time (day): 3) is -0.0417; with U-2932 [2] (10 nM, time (day): 4) it was -0.0287; in the experiment with U-2932 [2] (10 nM, time (day): 5), -0.0436; with U-2932 [2] (10 nM, time (day): 6), 0.0203; in the experiment on U-2932 [2] (1000 nM, time (day): 3), -0.141; in the experiment on U-2932 [2] (1000 nM, time (day): 4) it was -0.0418. Moreover, the “growth inhibition by drug plus 177Lu-lilotomab satetraxetan” value was -0.0875 in the experiment with U-2932 [2] (1000 nM, time (day): 5); -0.155 with U-2932 [2] (1000 nM, time (day): 6); 0.372 in the experiment with RIVA [3] (10 nM, time (day): 3); 0.516 with RIVA [3] (10 nM, time (day): 4); 0.522 with RIVA [3] (10 nM, time (day): 5); 0.537 with RIVA [3] (10 nM, time (day): 6). The “growth inhibition by drug plus 177Lu-lilotomab satetraxetan” value was 0.362 in the experiment on RIVA [3] (100 nM, time (day): 3); 0.471 in the experiment on RIVA [3] (100 nM, time (day): 4); 0.491 with RIVA [3] (100 nM, time (day): 5); 0.466 in the experiment on RIVA [3] (100 nM, time (day): 6).
As to `C/C(=C\C(=O)Nc1ccccc1C(=O)O)c1ccc2ccccc2c1`, the “growth inhibition by drug alone” value in the experiment on U-2932 [4] (10 nM, time (day): 4) is 0.0133 and 0.0332; in the experiment with U-2932 [4] (1000 nM, time (day): 3), -0.0224 and -0.014; in the experiment with U-2932 [4] (1000 nM, time (day): 5) it was -0.0613 and -0.0571; with U-2932 [4] (1000 nM, time (day): 6) it was -0.273 and -0.127; in the experiment on RIVA [1] (10 nM, time (day): 5), -0.0819 and -0.194; with RIVA [1] (10 nM, time (day): 6), -0.258 and -0.514. The “growth inhibition by drug plus 177Lu-lilotomab satetraxetan” value in the experiment with U-2932 [2] (10 nM, time (day): 3) is -0.0301 and -0.033; with U-2932 [2] (10 nM, time (day): 5), 0.025 and 0.0323; with U-2932 [2] (1000 nM, time (day): 3), -0.0817 and -0.0426; in the experiment with U-2932 [2] (1000 nM, time (day): 6), 0.0333 and 0.0305; in the experiment with RIVA [3] (10 nM, time (day): 3), 0.404 and 0.42; in the experiment with RIVA [3] (10 nM, time (day): 4), 0.545 and 0.538. For the same compound, the “growth inhibition by drug plus 177Lu-lilotomab satetraxetan” value in the experiment with RIVA [3] (10 nM, time (day): 5) is 0.571 and 0.547; in the experiment on RIVA [3] (10 nM, time (day): 6), 0.581 and 0.558; in the experiment with RIVA [3] (100 nM, time (day): 3), 0.399 and 0.427; in the experiment on RIVA [3] (100 nM, time (day): 4), 0.502 and 0.474; in the experiment with RIVA [3] (100 nM, time (day): 5) it was 0.502 and 0.482; in the experiment with RIVA [3] (100 nM, time (day): 6), 0.484 and 0.467.
With `COc1ccc(CNC(=O)Nc2ncc([N+](=O)[O-])s2)cc1`, the “growth inhibition by drug alone” value with U-2932 [4] (10 nM, time (day): 3) was -0.00788; in the experiment on U-2932 [4] (10 nM, time (day): 4), -0.00166; in the experiment on U-2932 [4] (10 nM, time (day): 5) it was 0.0195; in the experiment on U-2932 [4] (10 nM, time (day): 6), 0.136; in the experiment on U-2932 [4] (1000 nM, time (day): 3), 0.0779; in the experiment on U-2932 [4] (1000 nM, time (day): 4), 0.0745. The “growth inhibition by drug alone” value is 0.0965 in the experiment on U-2932 [4] (1000 nM, time (day): 5); 0.0679 in the experiment on U-2932 [4] (1000 nM, time (day): 6); -0.12 in the experiment on RIVA [1] (10 nM, time (day): 3); -0.122 in the experiment on RIVA [1] (10 nM, time (day): 4); -0.158 in the experiment on RIVA [1] (10 nM, time (day): 5); -0.156 in the experiment with RIVA [1] (10 nM, time (day): 6). In addition, the “growth inhibition by drug alone” value in the experiment with RIVA [1] (100 nM, time (day): 3) is 0.108; in the experiment with RIVA [1] (100 nM, time (day): 4), 0.0378; in the experiment on RIVA [1] (100 nM, time (day): 5), -0.00577; with RIVA [1] (100 nM, time (day): 6), -0.0255. In addition, the “growth inhibition by drug plus 177Lu-lilotomab satetraxetan” value is -0.0555 in the experiment with U-2932 [2] (10 nM, time (day): 3); -0.0169 in the experiment with U-2932 [2] (10 nM, time (day): 4); 0.0364 in the experiment with U-2932 [2] (10 nM, time (day): 5); 0.187 in the experiment on U-2932 [2] (10 nM, time (day): 6); 0.116 with U-2932 [2] (1000 nM, time (day): 3); 0.138 in the experiment on U-2932 [2] (1000 nM, time (day): 4). Further, the “growth inhibition by drug plus 177Lu-lilotomab satetraxetan” value in the experiment on U-2932 [2] (1000 nM, time (day): 5) was 0.159; in the experiment on U-2932 [2] (1000 nM, time (day): 6), 0.289.
